ALOX12 inh: inhibitors of human 12S-lipoxygenase ALOX12. P18054. purified 12hLO, xylenol orange hydroperoxide absorbance. Potency, µM (doses to about 108 µM), for the others: at the highest dose activity change, negative = inhibition, most hits filed as inhibitors. 1.1% of 580,000 active; also: % is scaled to controls: 0 for no effect and ±100 for the full control effect
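Purified human 12hLO (150 nM final) in 25 mM Hepes, 0.01% Triton X-100, pH 7.0 was preincubated 15 min at room temperature with compound. Then 40 uM arachidonic acid was added, 30 min. Hydroperoxide was read by Fe-XO absorbance ratio 573/405 nm.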
G9a inh: inhibitors of human histone lysine methyltransferase G9a; 8.8% of 350,000 active; Potency, µM (doses to about 102 µM), for inactives: top-dose activity, negative = inhibition, actives largely listed as inhibitors; AID 504332; G9a H3K9 monomethylation, AlphaScreen, 2 h; also: % is scaled to controls: 0 for no effect and ±100 for the full control effect; nearly all actives have a fitted effect of over 75% in size
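Using a bead-based AlphaScreen, monomethylated H3K9 product from 2 h room-temperature reactions (G9a 20 nM, peptide 500 nM, SAM 20 uM) was detected with 0.5 ug/mL rabbit anti-H3K9me1 antibody.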
HP1b binding inh: HP1-beta chromodomain-methylated histone interaction inhibition; AlphaScreen HP1-beta / biotin-H3K9me3 peptide binding; P83916; AID 540317; 0.56% of 390,000 active; Potency, µM (titrated, usually from 114 µM), without a hit: at the highest dose activity change, negative = inhibition, hits mostly inhibitors; also: nearly all actives have a fitted effect of over 70% in size
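Compound inhibition of the preformed complex between 50 nM HP1-beta and 50 nM biotinylated H3K9me3 peptide was read by AlphaScreen. Buffer was PBS pH 7.4 with 0.01% Tween-20. Incubations ran 30 min at room temperature, with 10 ug/mL donor/acceptor beads.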
JMJD2A Tudor inh: JMJD2A Tudor domain (human) inhibition; AlphaScreen JMJD2A-Tudor / H3K4me3 peptide binding; Potency, µM (highest dose often 114 µM), for the others: top-dose activity change, negative = inhibition, usual class: inhibitors; 4.4% of 390,000 active; also: % is scaled to controls: 0 for no effect and ±100 for the full control effect; nearly all actives have a fitted effect of over 50% in size
Sfp PPTase inh: inhibitors of Bacillus subtilis Sfp phosphopantetheinyl transferase | Biochemical Sfp PPTase activity, qHTS | Potency, µM, inactives show largest response in the series, negative = inhibition, actives largely listed as inhibitors | AID 1490 | Q9F4F7 | 3.5% of 310,000 active;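 also: the enzyme is Sfp with the accession as filed and its product quenches rhodamine fluorescence; 0% = enzyme reaction without inhibitor and -100% = no enzyme wells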
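After 15 min at room temperature with compound, 15 nM Sfp received 5 uM rhodamine-CoA plus 12.5 uM BHQ-2-ybbR (50 mM Hepes pH 7.6, 10 mM MgCl2). Rate came from the fluorescence difference over 30 min, ex 525/em 598 nm.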
BAZ2B inh: BAZ2B (human) inhibition; Q9UIF8; AlphaScreen BAZ2B-H3K14Ac peptide displacement; Potency, µM (highest dose often 114 µM), for inactives: at the highest dose activity change, negative = inhibition, hits mostly inhibitors; 4.4% of 360,000 active; AID 504333; also: % is scaled to controls: 0 for no effect and ±100 for the full control effect; nearly all actives have a fitted effect of over 60% in size
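AlphaScreen displacement: compounds (up to 110uM) incubated 30 min at room temperature with a preformed 50 nM BAZ2B/50 nM biotinylated H3K14Ac peptide complex in PBS pH 7.4 with Tween-20. Donor and acceptor beads at 10 ug/mL final added, 20 min light-protected before reading.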
* = called active by the depositor; [ ] = dose if it differs, or a comment. An excerpt weighted towards active compounds, which were near 8.7% of everything screened. Calls follow the shape of the dose curve; as a rule, active = well fitted curve in the direction sought with a large enough effect; inconclusive = small, poorly fitted or top-dose-only effect, or another doubt; inactive = no such curve, though single readings can be large; an effect the other way counts as inactive or inconclusive. Potency is read from the fitted curve at half-maximal effect.

O=C(Nc1cccc(NC(=O)C2CCCCC2)c1)C1CCCCC1 was read as ALOX12 inh 3%.
`CCOC(=O)c1[nH]c2ccc(OC)cc2c1NC(=O)/C=C/c1ccc2c(c1)OCO2` gave ALOX12 inh -21%, G9a inh -16%[59 µM], HP1b binding inh 42%, JMJD2A Tudor inh -13%, Sfp PPTase inh 6% and BAZ2B inh -28%.
CCCCCC(=O)NNC1CC(=O)N(c2cccc(OCC)c2)C1=O (centres undefined) was read as ALOX12 inh 6%, HP1b binding inh 17%, JMJD2A Tudor inh -22%, Sfp PPTase inh -8% and BAZ2B inh 16%.
For CCOc1ccccc1CN1CCC2(CCN(Cc3ccc(F)cc3)CC2)Oc2ccccc21 the results were ALOX12 inh 32µM*.
CC(C)CN1C(=O)c2ccc(C(=O)Nc3ccccc3C(=O)O)cc2C1=O was read as ALOX12 inh 0%, G9a inh inconclusive, HP1b binding inh -4%, JMJD2A Tudor inh 22µM*, Sfp PPTase inh 13% and BAZ2B inh 5%.
For Cc1nn(-c2ccccc2)nc1C(=O)N[C@H](C)c1onc(-c2cccnc2)c1C(=O)O the results were ALOX12 inh -17%.
Screening O=C(Nc1ccc(CN2CCOCC2)cc1)Nc1ccc2c(c1)OCCO2 returned ALOX12 inh -7%.
Screening Cc1cc(C)c(OCCCNC2CCCC2)c(Br)c1 returned ALOX12 inh inconclusive, HP1b binding inh 6%, JMJD2A Tudor inh 79µM*, Sfp PPTase inh -29% and BAZ2B inh inconclusive.
O=C(NCc1ccccn1)C1(C(F)(F)F)C/C(=C\Cc2ccccc2)CCCO1 (centres undefined) was read as HP1b binding inh -12%, JMJD2A Tudor inh 32µM* and Sfp PPTase inh 56µM*.
For CCc1nnc(NC(=O)c2ccc(S(=O)(=O)N(C)c3ccccc3)cc2)o1 the results were ALOX12 inh 1%, G9a inh -19%, HP1b binding inh 6%, JMJD2A Tudor inh 25µM* and Sfp PPTase inh 19%.
Screening O=C1CCC(C(=O)N[C@@H]2COCC[C@@H]2OCc2cscn2)=NN1 returned ALOX12 inh 73%.
`CN(C)C(CNC(=O)c1cc(-c2ccco2)nc2ccccc12)c1ccccc1` (centres undefined) gave ALOX12 inh 10µM*, HP1b binding inh -12%[57 µM] and JMJD2A Tudor inh inconclusive.
For Cc1ncc(C(=O)N2CCC3(CC(=O)NC3=O)C2)c(-c2ccccc2)n1 (centres undefined) the results were ALOX12 inh 19%.
`O=S(=O)(Cc1ccc(F)cc1)Nc1nc2c(s1)CCCC2` gave ALOX12 inh -25%.
For CCCOc1ccc(S(=O)(=O)N2CCOCC2)cc1[N+](=O)[O-] the results were ALOX12 inh 28%, G9a inh 0%[59 µM], HP1b binding inh -7%, JMJD2A Tudor inh 89µM*, Sfp PPTase inh 17% and BAZ2B inh -15%.
`COc1cc(C(=O)NC2CCCc3c2[nH]c2ccccc32)cc(OC)c1OC` (centres undefined) gave ALOX12 inh 35µM*.
`CCOC(=O)C1=C(C)NC(=O)C1CC(=O)Nc1ccccc1` (centres undefined) gave G9a inh 3.5µM*, Sfp PPTase inh 79µM* and BAZ2B inh -10%.
